Data published in PubChem BioAssay.
Activity calls are given as the source filed them.

How the values were obtained:
[1] = small molecules captured by biotinylated probe aFSTL3 – biochemical, small-molecule microarray, fluorescence 635/667, stem cell growth factor project, primary screen (AID 1064); conditions: higher = more signal;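 also: measures binding of the biotinylated anti-FSTL3 antibody to printed compounds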
[2] = binders from COS7 lysate, DM2A8 probe, primary screen, torsin A project, cell lysate, small-molecule microarray, fluorescence 635/667 (AID 1065); conditions: higher = more signal, COS7 lysate expressing mutant human TOR1A
[3] = small molecules captured by biotinylated probe aFGF2 – biochemical, small-molecule microarray, fluorescence 635/667, stem cell growth factor project, primary screen (AID 1067); conditions: higher = more signal;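 also: measures binding of biotinylated aFGF2 protein to printed compounds on slides; z-score merges feature fluorescence and signal-to-noise across triplicate slides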
[4] = small molecules captured by biotinylated probe aFGF10 – biochemical, small-molecule microarray, fluorescence 635/667, stem cell growth factor project, primary screen (AID 1071); conditions: higher = more signal;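 also: score merges 667 nm spot intensity and signal to noise from triplicate slides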
[5] = target: Neurogenic locus notch homolog protein 2 (Homo sapiens) (UniProt Q04721); assay: small molecules binding Notch2 protein – biochemical, small-molecule microarray, 635 nm fluorescence, stem cell growth factors, primary screen (AID 1073); conditions: higher = more signal
Sequence of Neurogenic locus notch homolog protein 2 (Homo sapiens) (Q04721 whole entry, looked up, canonical isoform): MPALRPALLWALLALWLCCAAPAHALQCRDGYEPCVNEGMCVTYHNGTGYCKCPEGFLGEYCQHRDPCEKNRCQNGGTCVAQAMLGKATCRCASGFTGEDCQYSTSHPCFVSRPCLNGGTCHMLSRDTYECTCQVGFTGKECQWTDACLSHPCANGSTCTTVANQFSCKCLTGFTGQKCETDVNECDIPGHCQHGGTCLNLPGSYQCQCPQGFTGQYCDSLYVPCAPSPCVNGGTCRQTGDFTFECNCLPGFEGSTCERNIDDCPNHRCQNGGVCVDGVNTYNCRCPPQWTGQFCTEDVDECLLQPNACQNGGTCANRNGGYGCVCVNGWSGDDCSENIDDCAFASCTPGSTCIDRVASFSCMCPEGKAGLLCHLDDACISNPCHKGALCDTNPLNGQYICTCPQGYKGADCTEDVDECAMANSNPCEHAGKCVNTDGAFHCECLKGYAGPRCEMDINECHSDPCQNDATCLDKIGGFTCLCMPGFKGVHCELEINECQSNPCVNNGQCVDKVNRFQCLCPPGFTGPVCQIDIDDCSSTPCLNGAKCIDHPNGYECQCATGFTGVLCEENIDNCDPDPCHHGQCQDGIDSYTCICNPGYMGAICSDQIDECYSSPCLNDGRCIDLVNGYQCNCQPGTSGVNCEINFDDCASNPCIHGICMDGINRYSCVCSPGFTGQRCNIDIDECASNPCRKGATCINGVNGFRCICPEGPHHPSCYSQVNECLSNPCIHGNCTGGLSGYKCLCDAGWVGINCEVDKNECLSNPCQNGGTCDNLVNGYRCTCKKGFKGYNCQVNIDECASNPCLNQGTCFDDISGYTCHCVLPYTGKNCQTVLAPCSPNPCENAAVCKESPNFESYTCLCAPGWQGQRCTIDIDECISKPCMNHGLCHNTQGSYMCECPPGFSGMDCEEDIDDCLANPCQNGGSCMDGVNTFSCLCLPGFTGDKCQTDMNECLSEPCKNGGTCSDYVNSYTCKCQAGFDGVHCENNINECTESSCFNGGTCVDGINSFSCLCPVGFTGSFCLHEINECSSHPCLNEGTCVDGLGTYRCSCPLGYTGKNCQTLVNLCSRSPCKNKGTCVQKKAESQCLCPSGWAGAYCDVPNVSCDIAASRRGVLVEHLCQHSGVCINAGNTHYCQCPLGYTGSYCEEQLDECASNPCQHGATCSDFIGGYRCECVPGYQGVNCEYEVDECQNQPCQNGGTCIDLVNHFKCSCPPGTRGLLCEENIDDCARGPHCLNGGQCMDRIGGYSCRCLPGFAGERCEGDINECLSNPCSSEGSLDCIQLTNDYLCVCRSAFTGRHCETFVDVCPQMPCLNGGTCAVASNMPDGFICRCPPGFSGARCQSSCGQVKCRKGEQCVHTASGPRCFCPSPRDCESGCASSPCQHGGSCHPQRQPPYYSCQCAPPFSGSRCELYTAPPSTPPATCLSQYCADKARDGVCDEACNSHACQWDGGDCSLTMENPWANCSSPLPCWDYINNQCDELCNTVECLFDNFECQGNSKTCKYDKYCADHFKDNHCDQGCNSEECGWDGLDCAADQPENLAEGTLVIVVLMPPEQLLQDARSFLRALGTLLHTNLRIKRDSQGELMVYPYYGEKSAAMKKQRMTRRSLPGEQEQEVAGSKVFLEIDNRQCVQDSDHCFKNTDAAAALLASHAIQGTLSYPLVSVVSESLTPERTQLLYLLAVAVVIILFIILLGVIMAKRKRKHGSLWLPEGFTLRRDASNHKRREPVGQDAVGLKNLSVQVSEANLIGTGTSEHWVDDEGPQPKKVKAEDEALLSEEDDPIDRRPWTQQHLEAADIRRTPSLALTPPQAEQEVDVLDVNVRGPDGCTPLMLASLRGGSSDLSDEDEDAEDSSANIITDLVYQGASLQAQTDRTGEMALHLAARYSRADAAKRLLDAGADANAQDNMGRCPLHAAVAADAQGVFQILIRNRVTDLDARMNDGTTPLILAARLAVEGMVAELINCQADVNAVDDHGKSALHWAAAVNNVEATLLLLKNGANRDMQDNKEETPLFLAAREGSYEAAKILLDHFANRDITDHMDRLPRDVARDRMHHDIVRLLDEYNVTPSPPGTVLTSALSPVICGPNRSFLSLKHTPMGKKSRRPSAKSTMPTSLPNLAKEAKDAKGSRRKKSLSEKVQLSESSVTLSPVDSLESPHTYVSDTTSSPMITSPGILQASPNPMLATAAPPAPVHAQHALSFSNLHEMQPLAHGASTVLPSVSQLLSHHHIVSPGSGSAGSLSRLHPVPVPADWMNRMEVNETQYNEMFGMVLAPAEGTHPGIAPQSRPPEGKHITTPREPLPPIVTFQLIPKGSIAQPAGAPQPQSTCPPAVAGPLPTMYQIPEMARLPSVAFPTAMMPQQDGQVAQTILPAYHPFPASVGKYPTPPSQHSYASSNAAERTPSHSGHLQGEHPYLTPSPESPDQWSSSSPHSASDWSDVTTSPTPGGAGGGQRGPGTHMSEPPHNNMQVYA

[6] = target: Pro-neuregulin-1, membrane-bound isoform (Homo sapiens) (UniProt Q02297); assay: small molecules binding neuregulin-1 protein – biochemical, small-molecule microarray, fluorescence 635/667, psychiatric disease protein project, primary screen (AID 1075); conditions: NRG1 binding, 635 nm fluorescence, higher = more signal;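 also: score combines 667 nm spot fluorescence with signal to noise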
Sequence of Pro-neuregulin-1, membrane-bound isoform (Homo sapiens) (Q02297 whole entry, looked up, the tested form may be a part, canonical isoform): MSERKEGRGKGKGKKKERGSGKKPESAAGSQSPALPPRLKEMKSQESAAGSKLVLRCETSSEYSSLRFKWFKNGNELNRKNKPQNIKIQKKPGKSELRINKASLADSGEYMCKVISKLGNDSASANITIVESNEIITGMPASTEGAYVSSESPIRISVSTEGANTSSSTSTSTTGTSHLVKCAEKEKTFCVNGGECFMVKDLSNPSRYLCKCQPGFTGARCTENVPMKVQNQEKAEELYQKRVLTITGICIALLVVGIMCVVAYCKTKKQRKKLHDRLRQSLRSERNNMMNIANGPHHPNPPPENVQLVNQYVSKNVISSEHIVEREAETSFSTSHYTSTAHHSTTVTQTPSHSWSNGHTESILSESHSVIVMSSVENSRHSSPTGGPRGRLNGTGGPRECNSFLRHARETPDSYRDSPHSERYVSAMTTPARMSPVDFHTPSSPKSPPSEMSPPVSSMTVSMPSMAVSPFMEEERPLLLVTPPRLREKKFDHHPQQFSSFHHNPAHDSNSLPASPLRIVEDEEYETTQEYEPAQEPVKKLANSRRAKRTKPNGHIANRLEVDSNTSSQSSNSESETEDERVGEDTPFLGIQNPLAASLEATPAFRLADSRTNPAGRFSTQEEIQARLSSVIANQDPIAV

[7] = system: Neuregulin-1 EGF-like domain; assay: small molecules binding NRG1 EGF domain – biochemical, small-molecule microarray, 635 nm fluorescence, primary screen (AID 1081); conditions: higher = more signal;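 also: binding of the protein to compounds printed on small-molecule microarray slides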
[8] = FRG1 expression reporter modulators in myotubes – cell-based, C2C12 myotubes, firefly/Renilla luciferase, luminescence, FRG1 inhibition for FSHD, primary screen (AID 1084); conditions: FRG1 promoter luciferase, higher = more signal, called active from +8 up or from −8 down
[9] = small molecules captured by biotinylated probe aFST – biochemical, small-molecule microarray, fluorescence 635/667, stem cell growth factor project, primary screen (AID 1086); conditions: higher = more signal;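 also: score merges 667 nm fluorescence with signal-to-noise of each printed compound spot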
[10] = binders of probe aHhip on microarray, primary screen, stem cell growth factor project, biochemical, small-molecule microarray, fluorescence 635/667 (AID 1087); conditions: higher = more signal;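 also: score merges spot fluorescence at 667nm with spot signal to noise ratio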
[11] = system: PRMT1 (protein arginine N-methyltransferase 1); assay: small molecules binding arginine methyltransferase PRMT1 – biochemical, small-molecule microarray, 635 nm fluorescence, primary screen (AID 1088); conditions: higher = more signal;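 also: binding of Prmt1 protein to compounds spotted on small-molecule microarray slides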
[12] = growth effects on S. cerevisiae YJM789 – YJM789 clinical isolate, OD600, 24 h, basal, primary screen (AID 1089); conditions: higher = more signal, called active from +8 up or from −8 down;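 also: growth of clinical yeast isolate S. cerevisiae YJM 789 seeded 1000 cells per well; test concentration not given here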
[13] = S. pombe growth modifiers, basal conditions – strain 972, OD600, 24 h, no modulator, primary screen (AID 1090);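 also: basal condition with compound alone and no growth modifier present; test concentration not given here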; conditions: S. pombe 972 growth, higher = more signal, called active from +8 up or from −8 down
[14] = budding yeast growth modifiers under rapamycin – strain BY4716, OD600, 96 h, primary screen (AID 1091); also: test concentration not given here; conditions: S. cerevisiae BY4716 + rapamycin, higher = more signal, called active from +8 up or from −8 down
[15] = target: Torsin-1A-interacting protein 2 (Homo sapiens) (UniProt Q8NFQ8); assay: small molecules binding lysate-expressed LULL1 – cell lysate, human LULL1 lysate, 635/667 nm fluorescence, primary screen (AID 1092); conditions: small-molecule microarray, hLULL1 lysate binding, 635 nm fluorescence; higher = more signal;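 also: probe is lysate of COS7 cells overexpressing human LULL1; score merges per-feature 667 nm fluorescence with signal-to-noise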
Sequence of Torsin-1A-interacting protein 2 (Homo sapiens) (Q8NFQ8 whole entry, looked up): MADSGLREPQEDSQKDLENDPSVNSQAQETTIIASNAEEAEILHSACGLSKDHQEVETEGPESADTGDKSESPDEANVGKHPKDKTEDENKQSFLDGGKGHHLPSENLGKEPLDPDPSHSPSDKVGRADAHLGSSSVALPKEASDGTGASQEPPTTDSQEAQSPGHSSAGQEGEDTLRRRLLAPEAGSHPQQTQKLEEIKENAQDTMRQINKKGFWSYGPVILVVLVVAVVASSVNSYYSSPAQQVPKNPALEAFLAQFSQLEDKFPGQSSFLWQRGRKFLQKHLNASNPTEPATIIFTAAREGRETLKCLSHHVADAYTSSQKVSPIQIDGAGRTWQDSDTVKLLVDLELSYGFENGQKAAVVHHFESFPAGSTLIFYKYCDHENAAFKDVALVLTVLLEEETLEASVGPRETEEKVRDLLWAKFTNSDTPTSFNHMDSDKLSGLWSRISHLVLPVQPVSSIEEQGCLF

[16] = optical density change of DRC41 E. coli – strain DRC41, OD650, 24 h, E. coli filamentation project, primary screen (AID 1093);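 also: MC1000 strain lacking acrAB efflux and sulA so SOS filamentation is blocked; test concentration not given here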; conditions: E. coli DRC41 growth, higher = more signal, called active from +8 up or from −8 down
[17] = probe aLefty2 binding to arrayed compounds – biochemical, biotinylated probe, 635/667 nm fluorescence, primary screen (AID 1094); conditions: small-molecule microarray, higher = more signal;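 also: score merges spot fluorescence near 667 nm with spot signal-to-noise ratio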
[18] = system: Noggin (protein binding on small-molecule microarray); assay: small molecules binding Noggin protein – biochemical, 635/667 nm fluorescence, primary screen (AID 1095); conditions: 635 nm fluorescence, higher = more signal;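 also: score merges 667 nm feature fluorescence with signal to noise over triplicate slides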
[19] = target: Neurogenic locus notch homolog protein 3 (Homo sapiens) (UniProt Q9UM47); assay: small molecules binding NOTCH3 protein – biochemical, 635/667 nm fluorescence, primary screen (AID 1096); conditions: small-molecule microarray, 635 nm fluorescence, higher = more signal
[20] = probe aEGFR binding to arrayed compounds – biochemical, biotinylated probe, 635/667 nm fluorescence, primary screen (AID 1097); conditions: small-molecule microarray, higher = more signal;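 also: probe is a biotinylated anti-EGFR antibody binding compounds printed on slides; score combines fluorescence near 667 nm and signal to noise of each spot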

SMILES | composite z-score [1] | composite z-score [2] | composite z-score [3] | composite z-score [4] | composite z-score [5] | composite z-score [6] | composite z-score [7] | z-score [8] | composite z-score [9] | composite z-score [10] | composite z-score [11] | z-score [12] | z-score [13] | z-score [14] | composite z-score [15] | z-score [16] | composite z-score [17] | composite z-score [18] | composite z-score [19] | composite z-score [20]
COCCOC(=O)N1C(=O)[C@@]2(c3cc(C#CCC(C(=O)OC)C(=O)OC)ccc31)[C@H](c1ccc(OCCO)cc1)N1[C@H](c3ccccc3)[C@H](c3ccccc3)OC(=O)[C@H]1[C@@H]2C(=O)N1CCCCCCC1 | 3.74 | 1.64 | 0.671 | 0.304 | 1.37 | 0.812 | 1.3 | 0.562 (inactive) | 3.32 | 3.43 | 1.56 | 1.9 (inactive) | 0.911 (inactive) | 3.67 (inactive) | 3.6 | 1.43 (inactive) | 1.68 | 1.43 | 1.06 | 1.03
COC(=O)Cn1c(C(=O)N(C)C)cc2c1C[C@H]1CN(C(=O)c3ccccc3)[C@@](Cc3ccc(OC)cc3)(C(=O)OC)[C@@H]21 | 0.2 | -0.195 | 0.347 | 1.25 | 1.19 | 2.13 | 1.18 | 0.296 (inactive) | 0.513 | 0.0053 | 0.995 | 0.211 (inactive) | 0.833 (inactive) | 0.493 (inactive) | 3.7 | -0.692 (inactive) | 0.134 | 0.471 | 1.11 | -0.0476
CC(C)(C)N1CC=CC23O[C@@H]4/C=C\CCCOC(=O)C4[C@H]2C(=O)N(CCCCCCO)[C@@H]3C1=O (stereo not given in full) | 0.509 | -0.342 | -0.208 | -0.056 | -1.12 | 1.1 | 0.781 | -1.09 (inactive) | -0.392 | -0.0618 | -0.0574 | -3.01 (inactive) | -0.927 (inactive) | -0.624 (inactive) | 1.24 | 1.42 (inactive) | -0.302 | -1.19 | -0.052 | 0.252
C=CC[C@]1(C(=O)NCCCOC)N=C(c2ccc(OCCCO)cc2)O[C@H]1c1ccccc1 | 0.272 | -0.188 | 0.0823 | -0.179 | -0.664 | 1.87 | 1.33 | 0.364 (inactive) | 1.04 | -0.0237 | 0.36 | -0.193 (inactive) | -0.266 (inactive) | -0.739 (inactive) | 3.29 | 0.753 (inactive) | 0.037 | -0.0071 | -0.0832 | -0.146
Cc1ccc(S(=O)(=O)N2[C@@H](c3ccccc3)C(C(=O)O)=CC[C@H]2c2ccc(C#N)cc2)cc1 | 0.163 | -0.198 | 0.0624 | 1.07 | 1.39 | 1.72 | 0.808 | -3.73 (inactive) | 0.538 | -0.265 | 1.21 | -0.143 (inactive) | 0.612 (inactive) | -0.371 (inactive) | 3.39 | -1.5 (inactive) | -0.003 | -0.495 | 0.721 | -0.0238
C[N+](C)(C)CCCC[C@@H]1NC(=O)[C@H]2C[C@@H](C(=O)NCCCCCNC(=O)CS)[C@@H](c3ccc(O)cc3)N2C1=O | -0.257 | -0.0727 | -0.118 | 0.198 | 0.363 | 1.55 | 0.745 | -1.04 (inactive) | 0.104 | 0.0623 | 0.808 | -4.72 (inactive) | -0.839 (inactive) | -0.554 (inactive) | 1.91 | 1.42 (inactive) | -0.134 | 0.212 | 0.58 | -0.0583
CO[C@H]1O[C@H](CO)[C@@H](OC(=O)Nc2ccc(C(F)(F)F)cc2)[C@H](OC(=O)Nc2ccccc2-c2ccccc2)[C@@H]1OC(=O)Nc1ccccc1-c1ccccc1 | 0.433 | 1.65 | -0.0262 | 0.94 | 1.56 | 1.77 | 1.29 | -0.228 (inactive) | 1.32 | -0.146 | 1.54 | 0.94 (inactive) | 1.25 (inactive) | 4.92 (inactive) | 2.4 | 0.193 (inactive) | 0.33 | 1.32 | 1.02 | 0.0752
C[N+](C)(C)CCCCCCNC(=O)[C@@H]1C[C@@H]2C(=O)N[C@@H](Cc3ccccc3)C(=O)N2[C@@H]1c1ccc(O)cc1 | -0.283 | 1.18 | -0.0138 | 0.33 | 0.581 | 1.73 | 1.03 | 2.56 (inactive) | 0.957 | 0.0373 | 1.54 | -0.351 (inactive) | -0.193 (inactive) | -0.496 (inactive) | 3.06 | -0.0343 (inactive) | -0.183 | 1.46 | 1.04 | 0.0144
N#Cc1ccc(C(O)C2C=CC3C(=O)N(c4ccccc4)C(=O)C3N2Nc2ccc([N+](=O)[O-])cc2)cc1 (stereo not given) | 0.561 | 0.31 | 0.139 | 0.863 | 1.58 | 1.77 | 1.28 | 0.498 (inactive) | 1.02 | -0.175 | 1.51 | -0.107 (inactive) | 0.602 (inactive) | 2.45 (inactive) | 3.13 | -0.684 (inactive) | 0.0913 | -0.463 | 1.09 | 0.0522
COC(=O)c1c(CC[C@@H](CO)NC(=O)N[C@@H](Cc2ccccc2)Cn2cc(-c3cncn3C)nn2)oc(C(C)=O)c1C(=O)OC | -0.42 | 0.259 | -0.129 | 0.716 | -0.451 | 1.67 | 1.29 | 0.691 (inactive) | 0.0625 | -0.0401 | 1.51 | 0.268 (inactive) | -0.0536 (inactive) | -0.131 (inactive) | 2.99 | 0.916 (inactive) | -0.215 | 0.801 | 0.912 | -0.142
